From paper PMC7862700, “An all-to-all approach to the identification of sequence-specific readers for epigenetic DNA modifications on cytosine” come the findings set out here.

Common to all, as to assay: DAPPL (digital affinity profiling via proximity ligation, sequencing); 10 mM Tris-HCl pH 7.5, 50 mM NaCl, 1 mM DTT, 4% glycerol, room temperature, 30 min; GST-TFs on glutathione beads, 16-mer random dsDNA library, 0.1% formaldehyde crosslink after washing; high values mean tight binding
Settings in all cases: protein: recombinant; tags: N-terminal GST; dsDNA, one strand shown

The target of one assay is T1, ERG (Homo sapiens, UniProt P11308 1-479).
T1 sequence: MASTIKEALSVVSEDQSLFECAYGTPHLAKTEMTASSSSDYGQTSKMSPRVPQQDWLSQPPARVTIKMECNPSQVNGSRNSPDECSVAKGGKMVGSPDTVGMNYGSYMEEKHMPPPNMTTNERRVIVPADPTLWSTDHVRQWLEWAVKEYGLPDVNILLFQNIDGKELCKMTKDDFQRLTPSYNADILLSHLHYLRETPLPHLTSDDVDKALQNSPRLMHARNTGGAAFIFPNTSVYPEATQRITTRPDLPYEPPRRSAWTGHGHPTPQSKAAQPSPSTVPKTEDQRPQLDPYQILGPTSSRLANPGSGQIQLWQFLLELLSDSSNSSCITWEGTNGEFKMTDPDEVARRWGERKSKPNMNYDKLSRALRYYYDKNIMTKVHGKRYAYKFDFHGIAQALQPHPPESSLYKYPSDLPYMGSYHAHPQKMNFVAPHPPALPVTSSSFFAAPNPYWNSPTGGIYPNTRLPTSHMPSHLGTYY
The method, boiled down: (§1)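 Sequencing on an Illumina NextSeq500 followed washing, crosslinking with 0.1% formaldehyde, proximity ligation (BsaI/T4 ligase, 1 h, 37 °C) and PCR amplification of pools that had been incubated for 30 min at room temperature with 200 nmole of a random double-stranded 16-mer DNA library in Tris/NaCl/DTT/glycerol buffer. Each pool held DNA-barcoded human transcription factors, expressed in yeast as GST fusions and captured on glutathione beads, plus a tag-only sample. Binding signal is a hexamer's read frequency for a factor divided by its frequency in the tag-only sample.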

For another assay, the target named is ETV5 (Homo sapiens, UniProt P41161 1-510). In short, it runs like this:
as §1

For the next assay, the target named is ETV1 (Homo sapiens, UniProt P50549 1-477). In short, it runs like this:
as §1

A further assay has as its target T2, SPDEF (Homo sapiens, UniProt O95238 1-335).
T2 sequence: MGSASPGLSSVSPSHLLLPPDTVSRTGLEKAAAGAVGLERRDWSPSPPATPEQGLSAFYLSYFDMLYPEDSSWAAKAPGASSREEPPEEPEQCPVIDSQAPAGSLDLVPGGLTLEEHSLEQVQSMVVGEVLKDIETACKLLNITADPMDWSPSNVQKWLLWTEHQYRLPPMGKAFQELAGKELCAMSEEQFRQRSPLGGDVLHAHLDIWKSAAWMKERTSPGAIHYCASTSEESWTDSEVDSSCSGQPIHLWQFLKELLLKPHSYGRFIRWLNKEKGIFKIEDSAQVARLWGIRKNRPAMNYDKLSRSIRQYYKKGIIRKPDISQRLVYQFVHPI
In short, it runs like this: as §1

A further assay deals with T3, ETV3 (Homo sapiens, UniProt P41162-2 1-143).
T3 sequence: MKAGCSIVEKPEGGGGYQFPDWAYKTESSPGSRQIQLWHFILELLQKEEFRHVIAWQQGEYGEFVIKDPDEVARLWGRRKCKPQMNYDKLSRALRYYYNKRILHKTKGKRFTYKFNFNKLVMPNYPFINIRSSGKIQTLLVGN
In short, it runs like this:
as §1

The target of another assay is T4, ELK1 (Homo sapiens, UniProt P19419 1-428).
T4 sequence: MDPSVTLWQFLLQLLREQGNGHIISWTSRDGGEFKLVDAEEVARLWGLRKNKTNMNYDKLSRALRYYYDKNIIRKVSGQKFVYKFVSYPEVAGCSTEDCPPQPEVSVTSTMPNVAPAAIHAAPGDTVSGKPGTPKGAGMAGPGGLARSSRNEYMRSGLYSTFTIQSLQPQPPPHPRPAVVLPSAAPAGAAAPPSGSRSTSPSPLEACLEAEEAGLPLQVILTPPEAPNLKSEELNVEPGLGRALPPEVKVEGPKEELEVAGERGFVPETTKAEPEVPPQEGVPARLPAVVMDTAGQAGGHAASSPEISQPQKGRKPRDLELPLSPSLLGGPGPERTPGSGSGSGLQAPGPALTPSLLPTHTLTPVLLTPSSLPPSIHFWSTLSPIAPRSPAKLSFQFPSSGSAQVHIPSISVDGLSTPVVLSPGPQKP
In short, it runs like this: as §1

Another assay deals with T5, EHF (Homo sapiens, UniProt Q9NZC4 1-300).
T5 sequence: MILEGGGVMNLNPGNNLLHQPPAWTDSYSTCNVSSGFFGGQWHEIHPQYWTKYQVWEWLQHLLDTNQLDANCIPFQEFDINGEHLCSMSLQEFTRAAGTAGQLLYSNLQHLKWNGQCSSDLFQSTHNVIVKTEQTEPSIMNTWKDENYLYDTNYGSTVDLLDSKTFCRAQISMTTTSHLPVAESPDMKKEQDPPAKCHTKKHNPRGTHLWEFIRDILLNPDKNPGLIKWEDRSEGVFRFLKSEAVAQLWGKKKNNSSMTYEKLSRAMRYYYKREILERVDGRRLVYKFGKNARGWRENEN
In short, it runs like this: as §1

The target of the next assay is T6, ELK4 (Homo sapiens, UniProt P28324-2 1-405).
T6 sequence: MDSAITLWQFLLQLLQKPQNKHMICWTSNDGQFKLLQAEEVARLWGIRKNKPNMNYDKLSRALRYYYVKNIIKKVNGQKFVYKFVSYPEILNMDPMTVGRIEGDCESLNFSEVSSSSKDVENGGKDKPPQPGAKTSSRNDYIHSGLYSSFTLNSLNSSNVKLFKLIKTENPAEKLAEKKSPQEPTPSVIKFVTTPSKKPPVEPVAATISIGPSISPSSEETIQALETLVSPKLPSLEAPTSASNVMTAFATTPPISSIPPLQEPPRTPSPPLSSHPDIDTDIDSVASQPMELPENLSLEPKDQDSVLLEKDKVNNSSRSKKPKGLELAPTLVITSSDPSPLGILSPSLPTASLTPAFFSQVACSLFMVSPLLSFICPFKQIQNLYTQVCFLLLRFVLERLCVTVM
In short, it runs like this: as §1

The next assay concerns the target T7, ERF (Homo sapiens, UniProt P50548 1-548).
T7 sequence: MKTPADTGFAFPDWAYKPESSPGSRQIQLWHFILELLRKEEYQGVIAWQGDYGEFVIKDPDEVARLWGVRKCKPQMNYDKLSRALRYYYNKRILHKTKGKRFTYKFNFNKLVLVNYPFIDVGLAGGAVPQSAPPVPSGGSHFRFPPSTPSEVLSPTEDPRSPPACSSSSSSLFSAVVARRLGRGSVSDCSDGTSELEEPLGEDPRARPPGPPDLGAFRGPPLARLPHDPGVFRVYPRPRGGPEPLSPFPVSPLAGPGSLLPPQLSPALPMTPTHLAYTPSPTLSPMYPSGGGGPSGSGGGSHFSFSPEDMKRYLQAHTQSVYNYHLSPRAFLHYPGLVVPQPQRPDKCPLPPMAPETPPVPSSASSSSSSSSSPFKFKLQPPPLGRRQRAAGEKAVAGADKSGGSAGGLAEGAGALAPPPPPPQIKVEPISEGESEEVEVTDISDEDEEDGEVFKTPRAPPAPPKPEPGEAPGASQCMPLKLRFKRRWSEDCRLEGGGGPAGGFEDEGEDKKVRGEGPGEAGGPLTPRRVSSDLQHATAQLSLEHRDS
The method, boiled down:
as §1

Another assay has as its target ETV6 (Homo sapiens, UniProt P41212 1-452). In short, it runs like this: as §1
In the next assay the target is T8, GABPA (Homo sapiens, UniProt Q06546 1-454).
T8 sequence: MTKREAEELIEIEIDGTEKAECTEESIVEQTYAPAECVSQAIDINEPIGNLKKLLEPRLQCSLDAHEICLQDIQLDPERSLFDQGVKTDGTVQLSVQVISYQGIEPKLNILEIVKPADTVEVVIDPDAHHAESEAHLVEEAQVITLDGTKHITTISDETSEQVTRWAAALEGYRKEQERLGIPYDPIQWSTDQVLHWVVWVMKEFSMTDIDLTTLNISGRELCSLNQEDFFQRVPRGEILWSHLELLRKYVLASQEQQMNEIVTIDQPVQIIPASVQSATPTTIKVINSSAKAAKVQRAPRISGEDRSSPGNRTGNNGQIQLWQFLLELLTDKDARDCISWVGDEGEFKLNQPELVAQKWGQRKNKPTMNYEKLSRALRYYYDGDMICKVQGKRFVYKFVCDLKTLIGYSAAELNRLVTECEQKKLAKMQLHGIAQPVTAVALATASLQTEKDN
The method, boiled down:
as §1

The target in the next assay is SPIB (Homo sapiens, UniProt Q01892 1-262). In short, it runs like this: as §1
Chain of SPIB (Q01892 whole entry): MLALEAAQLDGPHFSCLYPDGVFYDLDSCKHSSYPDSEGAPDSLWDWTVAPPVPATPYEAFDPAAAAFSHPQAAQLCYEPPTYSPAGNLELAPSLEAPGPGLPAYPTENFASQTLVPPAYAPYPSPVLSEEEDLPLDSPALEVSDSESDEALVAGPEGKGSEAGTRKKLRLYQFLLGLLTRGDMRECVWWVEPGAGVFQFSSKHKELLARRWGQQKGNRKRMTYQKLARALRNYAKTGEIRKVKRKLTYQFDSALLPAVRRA
Another assay has as its target T9, SPIC (Homo sapiens, UniProt Q8N5J4 1-248).
T9 sequence: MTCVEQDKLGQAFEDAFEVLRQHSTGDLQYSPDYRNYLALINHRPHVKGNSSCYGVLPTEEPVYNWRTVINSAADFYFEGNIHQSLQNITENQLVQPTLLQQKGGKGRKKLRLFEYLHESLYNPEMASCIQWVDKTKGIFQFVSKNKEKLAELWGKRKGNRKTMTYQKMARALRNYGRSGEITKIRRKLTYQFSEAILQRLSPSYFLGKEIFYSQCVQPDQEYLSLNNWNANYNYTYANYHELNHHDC
In short, it runs like this:
as §1

The target of a further assay is T10, ELF3 (Homo sapiens, UniProt P78545 1-371).
T10 sequence: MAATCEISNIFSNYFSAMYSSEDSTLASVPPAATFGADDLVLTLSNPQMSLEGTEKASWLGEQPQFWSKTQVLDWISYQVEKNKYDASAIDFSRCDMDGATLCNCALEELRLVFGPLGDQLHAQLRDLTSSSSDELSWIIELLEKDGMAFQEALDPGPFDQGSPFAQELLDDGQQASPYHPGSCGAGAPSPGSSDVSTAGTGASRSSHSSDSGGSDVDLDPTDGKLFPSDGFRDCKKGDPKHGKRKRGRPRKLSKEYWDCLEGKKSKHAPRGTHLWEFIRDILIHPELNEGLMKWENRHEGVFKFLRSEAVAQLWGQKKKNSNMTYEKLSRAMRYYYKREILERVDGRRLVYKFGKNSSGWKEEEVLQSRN
In short, it runs like this: as §1

The target of another assay is T11, ETV3L (Homo sapiens, UniProt Q6ZN32 1-361).
T11 sequence: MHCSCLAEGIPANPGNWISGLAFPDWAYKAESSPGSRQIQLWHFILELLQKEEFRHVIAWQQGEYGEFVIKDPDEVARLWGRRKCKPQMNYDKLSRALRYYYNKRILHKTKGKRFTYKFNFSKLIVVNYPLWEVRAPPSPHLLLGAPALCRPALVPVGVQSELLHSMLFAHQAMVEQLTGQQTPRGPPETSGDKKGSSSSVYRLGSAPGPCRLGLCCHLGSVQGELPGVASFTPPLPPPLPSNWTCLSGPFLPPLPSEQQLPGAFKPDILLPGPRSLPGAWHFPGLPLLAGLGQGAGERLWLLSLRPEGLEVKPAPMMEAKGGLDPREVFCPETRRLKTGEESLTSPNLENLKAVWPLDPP
In short, it runs like this:
as §1

Chain of ETV5 (P41161 whole entry): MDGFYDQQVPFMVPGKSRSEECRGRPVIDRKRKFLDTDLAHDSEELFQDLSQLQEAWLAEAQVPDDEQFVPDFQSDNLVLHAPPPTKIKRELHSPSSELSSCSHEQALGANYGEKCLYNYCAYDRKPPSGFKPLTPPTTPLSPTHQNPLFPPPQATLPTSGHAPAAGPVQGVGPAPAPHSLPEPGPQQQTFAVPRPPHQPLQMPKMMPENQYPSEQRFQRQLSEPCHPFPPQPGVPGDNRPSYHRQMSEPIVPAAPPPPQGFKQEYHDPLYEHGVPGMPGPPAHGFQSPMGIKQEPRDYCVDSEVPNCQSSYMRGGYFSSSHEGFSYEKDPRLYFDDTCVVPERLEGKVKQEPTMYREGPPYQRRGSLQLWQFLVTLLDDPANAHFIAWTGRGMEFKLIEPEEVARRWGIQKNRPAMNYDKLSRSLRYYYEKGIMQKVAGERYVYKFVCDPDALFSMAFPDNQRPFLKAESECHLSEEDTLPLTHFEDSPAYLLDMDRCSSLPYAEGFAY
Chain of ETV1 (P50549 whole entry): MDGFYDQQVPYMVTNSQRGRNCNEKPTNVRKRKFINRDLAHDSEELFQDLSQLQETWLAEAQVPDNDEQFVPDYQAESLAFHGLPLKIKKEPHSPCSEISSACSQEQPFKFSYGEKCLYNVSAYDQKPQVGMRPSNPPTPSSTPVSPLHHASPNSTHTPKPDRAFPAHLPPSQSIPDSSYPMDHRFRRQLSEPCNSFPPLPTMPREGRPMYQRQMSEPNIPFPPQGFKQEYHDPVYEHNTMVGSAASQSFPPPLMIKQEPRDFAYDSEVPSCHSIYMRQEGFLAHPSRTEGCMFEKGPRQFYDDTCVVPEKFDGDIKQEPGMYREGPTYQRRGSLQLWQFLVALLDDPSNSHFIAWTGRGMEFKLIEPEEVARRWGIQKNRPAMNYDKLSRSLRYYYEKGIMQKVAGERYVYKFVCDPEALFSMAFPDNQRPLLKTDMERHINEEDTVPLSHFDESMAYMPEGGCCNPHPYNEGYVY
Chain of ETV6 (P41212 whole entry): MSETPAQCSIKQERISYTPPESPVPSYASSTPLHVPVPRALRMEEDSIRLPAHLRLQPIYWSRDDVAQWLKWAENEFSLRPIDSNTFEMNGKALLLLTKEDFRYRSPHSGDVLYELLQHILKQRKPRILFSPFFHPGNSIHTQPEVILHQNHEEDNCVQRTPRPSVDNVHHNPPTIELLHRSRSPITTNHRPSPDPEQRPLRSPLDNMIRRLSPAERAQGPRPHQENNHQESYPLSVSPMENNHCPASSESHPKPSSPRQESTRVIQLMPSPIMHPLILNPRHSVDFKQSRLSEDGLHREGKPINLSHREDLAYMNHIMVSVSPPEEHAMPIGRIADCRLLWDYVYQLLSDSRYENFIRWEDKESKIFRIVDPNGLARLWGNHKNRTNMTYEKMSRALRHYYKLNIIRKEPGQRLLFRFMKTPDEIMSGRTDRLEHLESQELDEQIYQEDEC

Turning to GTCCGG, the binding signal is 1.03 fold enrichment (6-mer frequency, TF over GST control) in the assay with ERG; 1.01 fold enrichment (6-mer frequency, TF over GST control) with ETV5; 1 fold enrichment (6-mer frequency, TF over GST control) with ETV1; 1.18 fold enrichment (6-mer frequency, TF over GST control) in the assay with SPDEF; 1.05 fold enrichment (6-mer frequency, TF over GST control) in the assay with ETV3.

In the case of TGAAGC, the binding signal in the assay with ELK1 is 1.05 fold enrichment (6-mer frequency, TF over GST control); with EHF, 1.04 fold enrichment (6-mer frequency, TF over GST control); with ETV5 it was 1.01 fold enrichment (6-mer frequency, TF over GST control); with ELK4 it was 1.04 fold enrichment (6-mer frequency, TF over GST control); in the assay with ERF, 1.07 fold enrichment (6-mer frequency, TF over GST control); in the assay with ETV3 it was 1 fold enrichment (6-mer frequency, TF over GST control). In addition, in the assay with ETV6, the binding signal is 1.01 fold enrichment (6-mer frequency, TF over GST control).

Consider GCGTAT, for which the binding signal with ELK1 is 1.04 fold enrichment (6-mer frequency, TF over GST control); in the assay with GABPA, 1 fold enrichment (6-mer frequency, TF over GST control); with ERG, 1.03 fold enrichment (6-mer frequency, TF over GST control); in the assay with SPIB, 1.11 fold enrichment (6-mer frequency, TF over GST control); with ETV5, 1.05 fold enrichment (6-mer frequency, TF over GST control); with SPIC it was 1.07 fold enrichment (6-mer frequency, TF over GST control). The binding signal with ELF3 is 1.03 fold enrichment (6-mer frequency, TF over GST control); in the assay with ETV1, 1.05 fold enrichment (6-mer frequency, TF over GST control); in the assay with ETV3L, 1.02 fold enrichment (6-mer frequency, TF over GST control).
